Screen size: about 5,500 compounds; about 2,000 (36%) were called active. Roughly 18% stayed inconclusive and do not appear here. No stated cut-off is given here; in the data, active means normalized growth mostly below about 0.91 (no sharp cut-off); inconclusive means no clear call, values can overlap the other calls; inactive means mostly above about 0.92. This is one part of the list.
Test: chemical genetic growth profiling, strain panel (AID 1159580);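 further: tested at 20 µM; growth read once vehicle control cultures reached saturation at 30 °C; 1 = growth at the plate median or of vehicle wells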
Conditions: S. cerevisiae deletion strains, growth OD
[1] = locus YAL013W, strain DEP1, stronger effect = lower value
[2] = locus YBR229C, strain ROT2, stronger effect = lower value
[3] = locus YDL101C, strain DUN1, stronger effect = lower value
[4] = locus YDL134C, strain PPH21, stronger effect = lower value
[5] = locus YDR150W, strain NUM1, stronger effect = lower value
[6] = locus YEL061C, strain CIN8, stronger effect = lower value
[7] = locus YGR078C, strain PAC10, stronger effect = lower value
[8] = locus YHR030C, strain SLT2, stronger effect = lower value
[9] = locus YHR087W, strain rtc3, stronger effect = lower value
[10] = locus YJR043C, strain POL32, stronger effect = lower value
[11] = locus YJR075W, strain HOC1, stronger effect = lower value
[12] = locus YLR039C, strain RIC1, stronger effect = lower value
[13] = locus YLR058C, strain SHM2 (second series), stronger effect = lower value
[14] = locus YLR085C, strain ARP6, stronger effect = lower value
[15] = locus YLR262C, strain YPT6, stronger effect = lower value
[16] = locus YML094W, strain GIM5, stronger effect = lower value
[17] = locus YMR219W, strain ESC1, stronger effect = lower value
[18] = locus YMR263W, strain SAP30, stronger effect = lower value
[19] = locus YMR307W, strain GAS1, stronger effect = lower value
[20] = locus YNL153C, strain GIM3, stronger effect = lower value
[21] = locus YNL298W, strain CLA4 (second series), stronger effect = lower value
[22] = locus YNL322C, strain KRE1, stronger effect = lower value
[23] = locus YNR030W, strain Alg12, stronger effect = lower value
[24] = locus YPL055C, strain LGE1, stronger effect = lower value
[25] = locus YPL241C, strain CIN2, stronger effect = lower value
[26] = locus YPR135W, strain CTF4, stronger effect = lower value
[27] = locus YGR229C, strain SMI1, stronger effect = lower value
[28] = locus YJL187C, strain SWE1, stronger effect = lower value

Measured: normalized growth

CCCS(=O)(=O)c1c(C)c(C)n(Cc2ccccc2)c1N
active: [14] 1.27 [resistant]
inactive: [1] 1.02 | [2] 1.01 | [3] 0.972 | [4] 0.999 | [5] 1 | [6] 0.999 | [7] 1 | [8] 1.06 | [9] 1 | [10] 0.997 | [11] 0.99 | [12] 1.05 | [13] 1 | [15] 1.03 | [16] 1.04 | [17] 1 | [18] 0.999 | [19] 1.14 | [20] 1 | [21] 1.02 | [22] 0.999 | [23] 1.02 | locus YOL006C, strain TOP1, stronger effect = lower value 1.2 | [24] 1.06 | [25] 1.1 | [26] 1.15

Cc1cccc(Cn2c(C)c(C)c(S(=O)(=O)c3ccccc3)c2N)c1C
active: [14] 1.24 [resistant]
inactive: [1] 1.03 | [2] 1.01 | [3] 0.98 | [4] 0.978 | [5] 1.01 | [6] 0.998 | [7] 1.03 | [27] 0.984 | [8] 0.917 | [9] 1.01 | [28] 0.996 | [10] 1 | [11] 0.996 | locus YKL190W, strain CNB1, stronger effect = lower value 0.987 | [12] 0.803 | [13] 0.999 | [15] 0.873 | [16] 1.05 | [17] 1.01 | [18] 1.01 | locus YNL128W, strain TEP1, stronger effect = lower value 0.998 | [20] 1.04 | [21] 0.98 | [22] 1 | [23] 1.01 | [24] 1.06 | [25] 1.03 | [26] 1.16

CC1=C(/C=C/C(C)=C/C=C/C(C)=C/C=C/C=C(C)/C=C/C=C(C)/C=C/C2=C(C)C(=O)C(O)CC2(C)C)C(C)(C)CC(O)C1=O (centres undefined)
active: locus YBR171W, strain sec66, stronger effect = lower value 1.11 [resistant] | locus YKR026C, strain gcn3, stronger effect = lower value 1.08 [resistant]
inactive: locus YAL021C, strain ccr4, stronger effect = lower value 1.04 | locus YAL026C, strain drs2, stronger effect = lower value 1.07 | locus YAL030W, strain snc1, stronger effect = lower value 1.03 | locus YBL061C, strain skt5, stronger effect = lower value 1.03 | locus YBR009C, strain hhf1, stronger effect = lower value 1.05 | locus YBR021W, strain FUR4, stronger effect = lower value 0.962 | locus YBR023C, strain chs3, stronger effect = lower value 1.03 | [2] 0.942 | locus YBR231C, strain swc5, stronger effect = lower value 1.05 | locus YBR279W, strain paf1, stronger effect = lower value 1.02 | locus YCL011C, strain gbp2, stronger effect = lower value 1.04 | locus YCL016C, strain dcc1, stronger effect = lower value 1.02 | locus YCL029C, strain bik1, stronger effect = lower value 0.973 | locus YCL061C, strain MRC1, stronger effect = lower value 1.07 | locus YCL069W, strain vba3, stronger effect = lower value 1.05 | locus YCR088W, strain abp1, stronger effect = lower value 1.06 | locus YDL005C, strain med2, stronger effect = lower value 1.05 | locus YDL035C, strain GPR1, stronger effect = lower value 0.939 | locus YDL040C, strain nat1, stronger effect = lower value 1.01 | locus YDL074C, strain BRE1, stronger effect = lower value 0.981 | [3] 0.986 | locus YDL185W, strain tfp1, stronger effect = lower value 0.964 | locus YDL192W, strain arf1, stronger effect = lower value 0.988 | locus YDR001C, strain nth1, stronger effect = lower value 1.07 | locus YDR069C, strain doa4, stronger effect = lower value 1.04 | locus YDR101C, strain arx1, stronger effect = lower value 0.985 | locus YDR137W, strain rgp1, stronger effect = lower value 1.02 | locus YDR159W, strain sac3, stronger effect = lower value 1.04 | locus YDR162C, strain NBP2, stronger effect = lower value 0.947 | locus YDR195W, strain ref2 1.12 | locus YDR297W, strain sur2, stronger effect = lower value 1.03 | locus YDR318W, strain mcm21, stronger effect = lower value 0.983 | locus YDR334W, strain swr1, stronger effect = lower value 1.07 | locus YDR335W, strain msn5, stronger effect = lower value 1.05 | locus YDR388W, stronger effect = lower value 0.992 | locus YDR392W, strain spt3, stronger effect = lower value 1.04 | locus YDR502C, strain sam2, stronger effect = lower value 0.993 | locus YEL003W, strain gim4, stronger effect = lower value 1.04 | locus YEL037C, strain rad23, stronger effect = lower value 1.05 | locus YEL061C, strain CIN8 (second series), stronger effect = lower value 1.05 | [6] 0.981 | locus YER015W, strain faa2, stronger effect = lower value 1.04 | locus YER016W, strain bim1, stronger effect = lower value 1.03 | locus YER110C, stronger effect = lower value 0.992 | locus YER111C, strain swi4, stronger effect = lower value 1.07 | locus YER155C, strain BEM2 (second series), stronger effect = lower value 1.09 | locus YER155C, strain BEM2, stronger effect = lower value 0.998 | locus YER167W, strain BCK2, stronger effect = lower value 0.984 | locus YFR010W, strain ubp6, stronger effect = lower value 1.08 | locus YGL078C, strain dbp3, stronger effect = lower value 0.99 | locus YGL086W, strain mad1, stronger effect = lower value 0.997 | locus YGL167C, strain pmr1, stronger effect = lower value 1.04 | locus YGL173C, strain kem1, stronger effect = lower value 1.03 | locus YGL227W, strain vid30, stronger effect = lower value 1.08 | locus YGL240W, strain doc1, stronger effect = lower value 1.03 | locus YGL248W, strain PDE1, stronger effect = lower value 0.987 | locus YGL253W, strain hxk2, stronger effect = lower value 1.05 | locus YGR135W, strain pre9, stronger effect = lower value 0.992 | [27] 0.982 | locus YGR252W, strain gcn5, stronger effect = lower value 0.944 | locus YHR013C, strain ard1, stronger effect = lower value 1.02 | locus YHR027C, strain rpn1, stronger effect = lower value 1.03 | [8] 0.984 | locus YHR079C, strain IRE1 (second series), stronger effect = lower value 0.996 | locus YHR094C, strain hxt1, stronger effect = lower value 0.988 | locus YHR129C, strain ARP1, stronger effect = lower value 0.996 | locus YHR142W, strain chs7, stronger effect = lower value 1.07 | locus YHR200W, strain rpn10, stronger effect = lower value 0.988 | locus YIL066C, strain RNR3, stronger effect = lower value 0.907 | locus YIL073C, strain SPO22, stronger effect = lower value 1.02 | locus YIL125W, strain kgd1, stronger effect = lower value 0.99 | locus YIR030C, strain dcg1, stronger effect = lower value 1.01 | locus YJL092W, strain hpr5, stronger effect = lower value 1.07 | locus YJL095W, strain BCK1 (second series), stronger effect = lower value 1.03 | locus YJL095W, strain BCK1, stronger effect = lower value 1.06 | locus YJL115W, strain asf1, stronger effect = lower value 1.08 | locus YJL129C, strain trk1, stronger effect = lower value 1.07 | locus YJL134W, strain LCB3, stronger effect = lower value 0.98 | locus YJL154C, strain vps35, stronger effect = lower value 1.05 | locus YJL164C, strain tpk1, stronger effect = lower value 1.02 | locus YJL166W, strain qcr8, stronger effect = lower value 1.02 | locus YJL168C, strain set2, stronger effect = lower value 0.989 | locus YJL187C, strain SWE1 (second series), stronger effect = lower value 1.01 | [28] 1.02 | [10] 0.929 | locus YKL009W, strain mrt4, stronger effect = lower value 0.994 | locus YKL068W, stronger effect = lower value 0.981 | locus YKL085W, strain MDH1 (second series), stronger effect = lower value 0.996 | locus YKL085W, strain MDH1, stronger effect = lower value 0.996 | locus YKL160W, strain elf1, stronger effect = lower value 1.02 | locus YKR001C, strain vps1, stronger effect = lower value 0.992 | locus YKR091W, strain srl3, stronger effect = lower value 1.03 | locus YLL001W, strain dnm1, stronger effect = lower value 1.05 | locus YLL026W, stronger effect = lower value 1.02 | locus YLL041C, strain sdh2, stronger effect = lower value 1.03 | locus YLR027C, strain aat2, stronger effect = lower value 1.03 | [12] 0.981 | locus YLR058C, strain SHM2, stronger effect = lower value 0.971 | locus YLR102C, strain apc9, stronger effect = lower value 0.993 | locus YLR221C, strain rsa3, stronger effect = lower value 1.03 | locus YLR258W, strain gsy2, stronger effect = lower value 1.03 | locus YLR262C, strain YPT6 (second series), stronger effect = lower value 0.986 | [15] 1.01 | locus YLR268W, strain sec22, stronger effect = lower value 0.999 | locus YLR320W, strain mms22, stronger effect = lower value 1.04 | locus YLR330W, strain CHS5, stronger effect = lower value 0.99 | locus YLR342W, strain FKS1 (second series), stronger effect = lower value 0.918 | locus YLR342W, strain FKS1, stronger effect = lower value 1.04 | locus YLR357W, strain rsc2, stronger effect = lower value 1.12 | locus YLR370C, strain arc18, stronger effect = lower value 1.06 | locus YLR371W, strain rom2, stronger effect = lower value 0.981 | locus YLR384C, strain iki3, stronger effect = lower value 1.03 | locus YLR418C, strain cdc73, stronger effect = lower value 0.997 | locus YML016C, strain PPZ1, stronger effect = lower value 0.973 | locus YML032C, strain rad52, stronger effect = lower value 0.983 | locus YML120C, strain ndi1, stronger effect = lower value 1.03 | locus YML124C, strain tub3, stronger effect = lower value 0.991 | locus YMR058W, strain fet3, stronger effect = lower value 1.08 | locus YMR078C, strain ctf18, stronger effect = lower value 0.979 | locus YMR125W, strain sto1, stronger effect = lower value 1.09 | locus YMR129W, stronger effect = lower value 1.05 | locus YMR205C, strain PFK2, stronger effect = lower value 1.05 | locus YMR223W, strain ubp8, stronger effect = lower value 0.997 | locus YMR231W, strain pep5, stronger effect = lower value 1.05 | [18] 1 | [19] 0.965 | locus YNL067W, strain RPL9B, stronger effect = lower value 1.06 | locus YNL071W, strain lat1, stronger effect = lower value 1.02 | [20] 1.02 | locus YNL209W, strain ssb2, stronger effect = lower value 1.03 | locus YNL233W, strain BNI4, stronger effect = lower value 1.05 | locus YNL248C, strain rpa49, stronger effect = lower value 1.07 | locus YNL250W, strain rad50, stronger effect = lower value 0.972 | locus YNL271C, strain bni1, stronger effect = lower value 0.988 | locus YNL298W, strain CLA4, stronger effect = lower value 0.98 | locus YNL307C, strain MCK1, stronger effect = lower value 0.988 | locus YNL322C, strain KRE1 (second series), stronger effect = lower value 1.04 | locus YNR049C, strain mso1, stronger effect = lower value 1.06 | locus YNR052C, strain pop2, stronger effect = lower value 0.998 | locus YOL012C, strain htz1 1.22 | locus YOL147C, strain pex11, stronger effect = lower value 0.995 | locus YOR001W, strain rrp6, stronger effect = lower value 1.03 | locus YOR061W, strain CKA2, stronger effect = lower value 0.953 | locus YOR069W, strain VPS5, stronger effect = lower value 0.985 | locus YOR070C, strain gyp1, stronger effect = lower value 1.02 | locus YOR080W, strain dia2, stronger effect = lower value 1.04 | locus YOR083W, strain WHI5, stronger effect = lower value 1.01 | locus YOR106W, strain vam3, stronger effect = lower value 1.02 | locus YOR136W, strain idh2, stronger effect = lower value 1 | locus YOR144C, strain elg1, stronger effect = lower value 0.999 | locus YOR184W, strain ser1, stronger effect = lower value 0.985 | locus YOR265W, strain rbl2, stronger effect = lower value 1.03 | locus YOR270C, strain vph1, stronger effect = lower value 1.16 | locus YOR290C, strain snf2, stronger effect = lower value 1.04 | locus YOR316C, strain cot1, stronger effect = lower value 0.994 | locus YPL051W, strain arl3, stronger effect = lower value 1 | [24] 0.959 | locus YPL078C, strain atp4, stronger effect = lower value 1.05 | locus YPL106C, strain sse1, stronger effect = lower value 1.06 | locus YPL240C, strain hsp82, stronger effect = lower value 1.02 | [25] 0.984 | locus YPR119W, strain clb2, stronger effect = lower value 0.988 | locus YPR141C, strain kar3, stronger effect = lower value 0.989 | locus YPR163C, strain tif3, stronger effect = lower value 0.977 | locus YPR167C, strain met16, stronger effect = lower value 0.992 | strain wtn01, stronger effect = lower value 0.976

From PubChem BioAssay AID1159580 (chemical genetic matrix, 2015)
